SMILES strings stand for the structures. The panel holds about 79,000 compounds, 15% with a hit somewhere; the sample as a whole holds those more often. A number with no mark means an inactive call. The source made the active and inactive calls. Rule as the data show it: active = growth inhibition above about 70%; inactive = the rest.

This experiment can be described thus: NCI Yeast Anticancer Drug Screen. Data for the rad50 strain (AID 155).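 Also: 0% = growth of vehicle-only cultures of the same strain.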 To be noted: S. cerevisiae rad50 strain growth inhibition; at 50.0 µM (retest, dose inferred, filed as 5.0); hits give high values. In a few lines:
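Growth of the mutant yeast was measured after compound exposure and referenced to vehicle-treated cultures.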
For `CCOC(=O)C1C(O)=C(P(=O)(C2=C(O)C(C(=O)OCC)C(c3ccc(OC(C)=O)cc3)C(C(=O)O)C2=O)N(CCCl)CCCl)C(=O)C(C(=O)O)C1c1ccc(OC(C)=O)cc1` (stereo not drawn), the growth inhibition is 86% (active).

Regarding `c1ccc([As+](c2ccccc2)(c2ccccc2)c2cccc3ccccc23)cc1`, the growth inhibition is 99% (active).

`CCCCCCCCc1ccc(OCCN(CCCl)CCCl)cc1`: the growth inhibition is 99% (active).

`S=C=NCCc1ccccc1`: the growth inhibition is 21%.

Turning to `COC1=C(Cl)C(=O)c2ccccc2C1=O`, the growth inhibition was 98% (active).

Take `CN(C)c1ccc(N=Nc2cccc(C(=O)[O-])c2)cc1.CN(C)c1ccc(N=Nc2cccc(C(=O)[O-])c2)cc1.NC1CCCCC1N.O=[N+]([O-])O.[Pt+4]`: the growth inhibition was 98% (active).

As to `CCOC(=O)c1ccc(N=Cc2ccc(N(CCCl)CCCl)cc2C)cc1`, the growth inhibition is 15%.

`O=c1s[se]c2ccccc12`: the growth inhibition is 98% (active).

Consider `CC1CCC2(OC1)OC1C(O)C3C4CCC5CC(OC6OC(CO)C(OC7OC(CO)C(O)C(OC8OCC(O)C(O)C8O)C7OC7OC(CO)C(O)C(OC8OC(CO)C(O)C(O)C8O)C7O)C(O)C6O)C(O)CC5(C)C4CCC3(C)C1C2C` (stereo not drawn), for which the growth inhibition was 99% (active).

Take `CN(C)c1ccc(/C=C/c2cc3scc(-c4ccccc4)[n+]3c3ccccc23)cc1`: the growth inhibition was 87% (active).

Turning to `CSCCC([NH-])C(=O)O.CSCCC([NH-])C(=O)O.[Zn+2]` (stereo not drawn), the growth inhibition is 1%.

Take `O=C(O)CN1CCN(CC(=O)O)CC(=O)[O][Hg][O]C(=O)C1`: the growth inhibition was 99% (active).

For the molecule `Cc1c2ccncc2c(CN(CCCl)CCCl)c2c3ccccc3n(C)c12`, the growth inhibition was 98% (active).

The values above are taken from PubChem BioAssay (NCI).
